Assay outcomes deposited in PubChem BioAssay by National Center for Advancing Translational Sciences (NCATS).
This is a sample that favours compounds with a hit; in the whole collection about 10% have one here.
JMJD2A Tudor inh – blocks the human JMJD2A Tudor domain. O75164. AlphaScreen JMJD2A-Tudor / H3K4me3 peptide binding. Potency, µM (highest dose often 114 µM), for the others: top-dose activity change, negative = inhibition, actives largely listed as inhibitors. 390,000 compounds, 4.4% hits; also: potency is read from the fitted curve at half-maximal effect; % is scaled to controls: 0 for no effect and ±100 for the full control effect; nearly all actives have a fitted effect of over 50% in size
Six1-Eya2 inh – blocks human Six1 binding to Eya2; Q15475+O00167; AlphaScreen GST-Six1/His-Eya2 binding, biochemical; stronger effect = lower value; activity change, % (no concentration beside the values); 360,000 compounds, 0.56% hits; AID 651725; in the data active = activity change below about -65%; inconclusive = mostly about -30% to -63%; also: % is scaled to controls: 0 for no effect and ±100 for the full control effect
Target sequence (O00167 whole entry, looked up): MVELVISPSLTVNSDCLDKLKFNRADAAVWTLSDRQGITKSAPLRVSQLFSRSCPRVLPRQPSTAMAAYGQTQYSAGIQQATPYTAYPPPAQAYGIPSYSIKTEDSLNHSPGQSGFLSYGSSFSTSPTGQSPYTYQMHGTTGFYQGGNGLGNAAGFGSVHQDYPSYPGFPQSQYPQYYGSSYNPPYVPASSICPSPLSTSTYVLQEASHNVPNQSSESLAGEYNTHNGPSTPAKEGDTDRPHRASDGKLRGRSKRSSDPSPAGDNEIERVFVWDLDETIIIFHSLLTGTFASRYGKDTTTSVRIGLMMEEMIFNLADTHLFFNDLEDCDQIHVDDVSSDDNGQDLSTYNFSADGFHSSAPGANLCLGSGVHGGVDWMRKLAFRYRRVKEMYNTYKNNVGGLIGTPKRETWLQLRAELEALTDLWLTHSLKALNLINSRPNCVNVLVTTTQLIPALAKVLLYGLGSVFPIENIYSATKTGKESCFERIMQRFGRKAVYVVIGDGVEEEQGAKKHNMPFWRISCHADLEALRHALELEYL
Target sequence (Q15475 whole entry, looked up): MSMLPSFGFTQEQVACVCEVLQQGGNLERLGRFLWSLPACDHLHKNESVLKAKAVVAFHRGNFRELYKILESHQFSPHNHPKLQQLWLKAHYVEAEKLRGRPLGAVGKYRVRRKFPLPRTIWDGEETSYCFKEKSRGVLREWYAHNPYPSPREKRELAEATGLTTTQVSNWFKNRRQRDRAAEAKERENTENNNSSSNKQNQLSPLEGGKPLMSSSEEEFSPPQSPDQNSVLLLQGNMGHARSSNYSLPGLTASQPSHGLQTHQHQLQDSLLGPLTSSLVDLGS
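Homogeneous AlphaScreen proximity assay pairing GST-Six1 with His-tagged Eya2 (added as 5X mix: 250 nM and 500 nM) in 50 mM Tris pH 8.0, 300 mM NaCl, 1 mM TCEP. Glutathione donor and nickel acceptor beads; 1 h, 37 °C, dark.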
BAZ2B block – blocks human BAZ2B. Q9UIF8. AlphaScreen BAZ2B-H3K14Ac peptide displacement. Potency, µM (top dose mostly 114 µM), for the others: at the top dose activity change, negative = inhibition, actives largely listed as inhibitors. 360,000 compounds, 4.4% hits. AID 504333; also: potency is read from the fitted curve at half-maximal effect; % is scaled to controls: 0 for no effect and ±100 for the full control effect; nearly all actives have a fitted effect of over 60% in size
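BAZ2B 50 nM plus b-H3(5-23)K14Ac 50 nM, PBS pH 7.4/0.01% Tween-20, 30 min RT; compound added (max 110 uM), 30 min RT; streptavidin donor/Ni-chelate acceptor beads 10 ug/mL final, 20 min dark; AlphaScreen read.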
CtBP-E1A inh – CtBP/E1A binding inhibition; activity change, % (concentration not given with the values); AID 651724; AlphaScreen GST-E1A/His-CtBP binding, 1536-well; stronger effect = lower value; 340,000 compounds, 0.49% hits; in the data active = activity change below about -65%; inconclusive = mostly about -30% to -63%; also: % is scaled to controls: 0 for no effect and ±100 for the full control effect
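Steps: dispense buffer (Tris pH 8.0, NaCl 300 mM, TCEP 1 mM, BSA, Tween 20); add 5X protein mix (GST-E1A, His-CtBP, 125 nM each); pin 23 nL compound; 2 h at 37 °C, dark; add 5X beads (50 ug/mL); 1 h; read.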
G9a inh – blocks human histone lysine methyltransferase G9a; Q96KQ7; 350,000 compounds, 8.8% hits; G9a H3K9 monomethylation, AlphaScreen, 2 h; Potency, µM (top dose mostly 102 µM), without a hit: top-dose activity, negative = inhibition, most hits filed as inhibitors; AID 504332; also: potency is read from the fitted curve at half-maximal effect; % is scaled to controls: 0 for no effect and ±100 for the full control effect; nearly all actives have a fitted effect of over 75% in size
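G9a (20 nM) was preincubated 15 min with compound, then reacted 2 h at room temperature with 500 nM biotin-H3K9 peptide and 20 µM SAM. Monomethyl-H3K9 detected by AlphaScreen using anti-H3K9me1 antibody.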
HP1b binding inh – blocks HP1-beta chromodomain binding to methylated histone tails | P83916 | AlphaScreen HP1-beta / biotin-H3K9me3 peptide binding | Potency, µM (titrated, usually from 114 µM), for inactives: top-dose activity change, negative = inhibition, usual class: inhibitors | 390,000 compounds, 0.56% hits; also: potency is read from the fitted curve at half-maximal effect; nearly all actives have a fitted effect of over 70% in size
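HP1-beta protein (50 nM final) preincubated 30 min at room temperature with biotinylated H3(1-18)K9me3 peptide (50 nM) in PBS pH 7.4, 0.01% Tween-20, then compound added for 30 min. AlphaScreen streptavidin donor/nickel chelate acceptor beads (10 ug/mL final), 30 min dark, luminescence read.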
* hit, by the source's call; ? = inconclusive; nt = no result given; [ ] = remark or other dose. Unless noted, calls follow the shape of the dose curve; as a rule, active = well fitted inhibition curve with a large enough effect; inconclusive = small, poorly fitted or top-dose-only effect; inactive = no such curve, though single readings can be large or run the other way.

SMILES	JMJD2A Tudor inh	Six1-Eya2 inh	BAZ2B block	CtBP-E1A inh	G9a inh	HP1b binding inh
O=C(Nc1ccc(C(=O)N2CCN(c3ccc(Cl)cc3)CC2)cc1)C1=CSCCO1	?	20	-27%	21	-1%	23%
Cc1ccc(S(=O)(=O)N2CCN(C(=O)c3ccc4ccccc4n3)CC2)c(C)c1	35µM*	0	50µM*	-1	2%[2.33 µM]	8%
COc1ccc(S(=O)(=O)N2CCN(c3nc(-c4cccs4)nc4ccccc34)CC2)cc1	-20%	nt	nt	nt	nt	36%
O=C(CNc1cccc2ccccc12)N/N=C/c1ccccn1	-33%	-15	-18%	-7	?	-6%
Cc1ccc(C(=O)c2no[n+]([O-])c2C(=O)c2ccc(C)cc2)cc1	-23%	-4	?	-5	40µM*	-13%
CCCC(=O)Nc1cc(C)c(O)c(-c2nc3ncccc3o2)c1	-12%	nt	-20%	nt	-8%[59 µM]	3%
CCCCCc1cc(=O)oc2c(C(CCN3CCCC(C)C3)c3ccc(OC)cc3)c(OC)cc(OC)c12 (stereo not given)	?	-10	?	1	?	-16%
CCCNC(=O)c1ccc(C2SCC(=O)N2CCc2ccccc2)cc1 (stereo not given)	-16%	2	2%	-2	45µM*	18%
Cc1cc(-c2n[nH]c(=S)n2/N=C/c2cc([N+](=O)[O-])ccc2Cl)n[nH]1	7.9µM*	-80*	?	-81*	1.8µM*	?
C(=N\NCc1ccccc1)/c1ccc2nccnc2c1	-17%	-1	-20%	nt	50µM*	40%
Cc1ccc(NC(=O)CSc2nnc(-c3ccncc3)s2)cc1	-14%	9	-19%	2	22%	12%
COc1ccc(CCNc2oc(COc3ccc(Cl)cc3)nc2C#N)cc1OC	?	nt	20µM*	nt	?	-21%
Cc1[nH][nH]c(=O)c1C(c1ccc(-c2ccc(Cl)cc2Cl)o1)c1c(C)[nH][nH]c1=O	nt	nt	?	nt	7.1µM*	nt
O=[N+]([O-])c1ccc(O)c2cccnc12	-20%	-10	?	-6	?	?
CSc1cccc(NC(=O)c2[nH]c(C)c(C(C)=O)c2C)c1	-19%	-29	50µM*	?	?	?
COc1ccc(NC(=O)CN(C)C(=O)c2cc(-c3ccco3)nc3ccccc23)cc1	14µM*	-28	32µM*	2	-3%[0.501 µM]	45µM*
CCOC(=O)c1nsnc1NCCSC(=N)N	-3%	-1	10%	nt	8.9µM*	15%
COc1ccc2c(c1)CCC1C2=NN(/C(C)=C\C(C)=O)C1c1ccc(F)cc1 (stereo not given)	14µM*	-2	13%	nt	16µM*	-20%
CCOC(=O)C1Nc2ccc(Br)cc2C2C=CCC12 (stereo not given)	40µM*	-17	45µM*	-6	3.5µM*	?
Cc1cc(C)nc(N/N=C2/CCSc3ccc(F)cc32)n1	-40%	-4	-18%	-11	35µM*	30%
COc1ccc(OCC(=O)NC2CC(=O)N(c3ccc4c(c3)OCCO4)C2)cc1 (stereo not given)	-1%	nt	0%	nt	8%[59 µM]	26%
COc1ccc(N2CCN(c3ccc(NC(=O)/C=C\C(=O)O)cc3)CC2)cc1	-27%	-9	?	nt	45µM*	9%
O=[N+]([O-])c1ccc(N2CCN(Cc3ccccc3)CC2)s1	-16%	-2	?	-11	-30%[2.33 µM]	5%
CC(=O)N1CCN(C(=O)c2ccc(-c3cccc(C(F)(F)F)c3)o2)CC1	-9%	-3	4%	-1	50µM*	33%
Cn1cnc(S(=O)(=O)N2CCCC(C(=O)Nc3ccc(OC(F)(F)F)cc3)C2)c1 (stereo not given)	-4%	nt	-4%	nt	10%[59 µM]	25%
SMILES	JMJD2A Tudor inh	Six1-Eya2 inh	BAZ2B block	CtBP-E1A inh	G9a inh	HP1b binding inh
O=C(O)C1CCC1C(=O)Nc1nc(-c2ccc(Cl)s2)cs1 (stereo not given)	-16%	2	0%	4	?	23%
CCOC(=O)C(CC)Sc1ccc2nnc(-c3cccnc3)n2n1 (stereo not given)	-21%	-6	-10%	3	?	48%
COc1ccc(C(O)Cn2ccsc2=NC(C)=O)cc1 (stereo not given)	-3%	0	-29%	4	50µM*	48%
CC(/C=N/Nc1nncc(=O)[nH]1)=C\c1ccccc1	-5%	2	-1%	-5	-6%	18%
COc1ccc(CCCc2nnc(SCC(=O)Nc3nccs3)n2C)cc1C	-10%	-11	16%	-8	5%[12.7 µM]	36%
Cc1ccccc1NC(=S)NC(=O)c1cc(-c2ccccc2)nc2ccccc12	?	-16	-37%	-17	nt	-24%
O=C(N/N=C/c1ccc(-c2ccccc2C(=O)O)o1)c1cccs1	89µM*	-29	56µM*	-22	8.9µM*	5%
COc1cccc(CNC(=O)Cn2c(SCC(=O)Nc3ccc(C)c(C)c3)nc3ccccc32)c1	-8%	nt	-5%	nt	17%[59 µM]	22%
COc1ccccc1C(=O)NC1(C(F)(F)F)C(=O)Nc2c1c(=O)[nH]c(=O)n2CCc1ccccc1 (stereo not given)	-4%	nt	-27%	nt	-7%[59 µM]	20%
COc1ccc(-c2cc(C(=O)N3CCN(c4ccccc4OC)CC3)no2)cc1OC	?	30	79µM*	-7	6%[59 µM]	2%
O=C1CCc2cc(S(=O)(=O)Nc3cccc4ccccc34)ccc2N1	-25%	nt	nt	nt	nt	nt
CCOC(=O)c1oc2ccc(CNC(C)(C)C)c(Cl)c2c1C	10µM*	0	50µM*	2	8.9µM*	-33%
CNc1oc(-c2ccc(F)cc2)nc1S(=O)(=O)c1ccccc1	-5%	5	7%	1	45µM*	54%
CCNc1nc(SCC(=O)Nc2ccccc2)nc(N2CCOCC2)n1	-20%	6	-1%	4	13%	-6%
CCOc1ccc(NC(=O)CCc2c(C)nc3cc(-c4ccc(Cl)cc4)nn3c2C)cc1	-13%	nt	-19%	nt	0.71µM*	19%
Cc1ccc(NC(=S)N(CCCN2CCOCC2)Cc2ccco2)cc1Cl	-31%	-8	-38%	1	-15%	-10%
CN(C)c1ccc(NC(=O)CC(NCc2ccccn2)C(=O)O)cc1 (stereo not given)	18µM*	-92*	5.6µM*	7	13%[59 µM]	30%
COc1ccc(-c2nc(CCNC(=O)c3ccco3)cs2)cc1OC	-16%	-25	-9%	-3	?	15%
OC(c1cccc(Cl)c1)c1ncc(-c2cccc3ccccc23)[nH]1 (stereo not given)	nt	?	nt	-23	nt	nt
COc1ccc(C2CC(=O)N(CCCN(C)CCc3ccc(OC)c(OC)c3)C2)cc1 (stereo not given)	100µM*	-1	89µM*	nt	?	?
C#CCOc1c(Br)cc(C2C(C(=O)OC)=C(C)NC3=C2C(=O)c2ccccc23)cc1OCC (stereo not given)	11µM*	nt	?	nt	10µM*	?
